Records with an inconclusive call do not appear. Entries that show only a call come without a potency. Activity calls are given as the source filed them. The call rests on the fitted dose curve; in most records, active means well fitted inhibition curve with a large enough effect; inconclusive means small, poorly fitted or top-dose-only effect; inactive means flat fitted curve, though single readings scatter.
Test system: CRL-7250
Assay: qHTS assay to identify novel small-molecules to repurpose for Merkel cell carcinoma treatment (AID 1296009); further: nearly all actives have a fitted effect of over 60% in size
Conditions: MCC and control cell lines, CellTiter-Glo viability, 72 h; series mostly up to 92 µM
Procedure, shortened: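 After compound transfer in DMSO, plates were kept 72 hr at 37 degree celsius. Luminescent ATP signal from CellTiter-Glo served as viability measure, normalized against DMSO and no-cell controls.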

Structure (SMILES)	Potency	outcome
COC(=O)C1=COC(O[C@@H]2O[C@H](COC(=O)/C=C/c3ccc(O)cc3)[C@@H](O)[C@H](O)[C@H]2O)C2C(CO)=CCC12 (stereo partly drawn)	inactive	
COc1ccncc1C(=O)NC(=O)Nc1ccc(-c2ccccc2)c(C(F)(F)F)c1	inactive	
COc1cc(C)c(C(=O)OC2C(C)OC(OC3CCC(C)C4C3C=C(C)C3/C(C)=C\CC/C(C)=C/C5(C)C=C(C(=O)O)C(C)CC56OC(=O)/C(=C(\O)C34C)C6=O)C(O)C2O)c(OC)c1 (stereo not drawn)		inactive [at 9.27 µM]
CC[C@@H](Nc1c(Nc2cccc(C(=O)N(C)C)c2O)c(=O)c1=O)c1ccc(C)o1	inactive	
O=C(Cc1ccc(Cl)cc1)Nc1cnccc1C(=O)O	inactive	
Cn1nc(C(C)(C)C)cc1C(=O)NC(Cc1cccc(Cl)c1)C(=O)NCC#N (stereo not drawn)	inactive	
COc1ccc(-c2ccc(-c3cn(C(=O)N4CCCCC4c4ccccc4)nn3)cc2)cc1 (stereo not drawn)	inactive	
C/C(=C\CCC(C)(C)O)CCO[C@@H]1O[C@H](CO[C@@H]2O[C@@H](C)[C@H](O)[C@@H](O)[C@H]2O)[C@@H](O)[C@H](O)[C@H]1O	inactive	

— PubChem BioAssay (NCATS)
